Test results as given in PubChem BioAssay AID1159580 (chemical genetic matrix, 2015).
About 2,000 (36%) of roughly 5,500 compounds were called active. Roughly 18% stayed inconclusive and do not appear here. Cut-off read from the data, not from the text of the source: active = normalized growth mostly below about 0.91 (no sharp cut-off); inconclusive = no clear call, values can overlap the other calls; inactive = mostly above about 0.92. Some of the results follow.

Assay: chemical genetic growth profiling, strain panel (AID 1159580);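 note: tested at 20 µM; growth read once vehicle control cultures reached saturation at 30 °C; 1 = growth at the plate median or of vehicle wells; lower values mean less growth of the strain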
Conditions: growth OD
[1] = S. cerevisiae deletion strains, locus YAL013W, strain DEP1, hits give low values
[2] = S. cerevisiae deletion strains, locus YBR229C, strain ROT2, hits give low values
[3] = S. cerevisiae deletion strains, locus YCL061C, strain MRC1, hits give low values
[4] = S. cerevisiae deletion strains, locus YDL101C, strain DUN1, hits give low values
[5] = S. cerevisiae deletion strains, locus YDR150W, strain NUM1, hits give low values
[6] = S. cerevisiae deletion strains, locus YEL061C, strain CIN8, hits give low values
[7] = S. cerevisiae deletion strains, locus YGR078C, strain PAC10, hits give low values
[8] = S. cerevisiae deletion strains, locus YHR030C, strain SLT2, hits give low values
[9] = S. cerevisiae deletion strains, locus YHR087W, strain rtc3, hits give low values
[10] = S. cerevisiae deletion strains, locus YJL187C, strain SWE1, hits give low values
[11] = S. cerevisiae deletion strains, locus YJR043C, strain POL32, hits give low values
[12] = S. cerevisiae deletion strains, locus YJR075W, strain HOC1, hits give low values
[13] = S. cerevisiae deletion strains, locus YKL190W, strain CNB1, hits give low values
[14] = S. cerevisiae deletion strains, locus YLR039C, strain RIC1, hits give low values
[15] = S. cerevisiae deletion strains, locus YLR058C, strain SHM2 (second series), hits give low values
[16] = S. cerevisiae deletion strains, locus YLR085C, strain ARP6, hits give low values
[17] = S. cerevisiae deletion strains, locus YLR262C, strain YPT6, hits give low values
[18] = S. cerevisiae deletion strains, locus YML094W, strain GIM5, hits give low values
[19] = S. cerevisiae deletion strains, locus YMR219W, strain ESC1, hits give low values
[20] = S. cerevisiae deletion strains, locus YMR263W, strain SAP30, hits give low values
[21] = S. cerevisiae deletion strains, locus YNL153C, strain GIM3, hits give low values
[22] = S. cerevisiae deletion strains, locus YNL298W, strain CLA4 (second series), hits give low values
[23] = S. cerevisiae deletion strains, locus YNL322C, strain KRE1, hits give low values
[24] = S. cerevisiae deletion strains, locus YNR030W, strain Alg12, hits give low values
[25] = S. cerevisiae deletion strains, locus YPL055C, strain LGE1, hits give low values
[26] = S. cerevisiae deletion strains, locus YPL241C, strain CIN2, hits give low values
[27] = S. cerevisiae deletion strains, locus YPR135W, strain CTF4, hits give low values
[28] = S. cerevisiae deletion strains, locus YMR307W, strain GAS1, hits give low values
[29] = S. cerevisiae deletion strains, locus YGR229C, strain SMI1, hits give low values

Measured: normalized growth

Cc1cccc(N2C(=O)C3C4C=CC(C4)C3C2=O)n1 (stereo unspecified)
inactive: [1] 0.994 | [2] 0.993 | [3] 0.985 | [4] 0.989 | [5] 0.987 | [6] 0.987 | [7] 1.01 | [8] 0.999 | [9] 0.971 | [10] 0.995 | [11] 1.01 | [12] 0.989 | [13] 0.991 | [14] 0.977 | [15] 0.992 | [16] 0.987 | [17] 0.998 | [18] 0.983 | [19] 0.992 | [20] 0.987 | [21] 1 | [22] 1.01 | [23] 1.01 | [24] 1 | [25] 0.991 | [26] 1.01 | [27] 1.03 | S. cerevisiae strains, strain wild type, hits give low values 0.999

Cc1cccc(NCN2C(=O)CCC2=O)n1
active: [14] 0.643 | [17] 0.572
inactive: [1] 0.968 | [2] 0.996 | [4] 0.956 | [5] 0.959 | [6] 0.982 | [7] 0.965 | [8] 0.821 | [9] 1.06 | [11] 0.972 | [12] 0.987 | [15] 0.97 | [16] 0.95 | [18] 0.932 | [19] 0.992 | [20] 1.01 | [28] 1.22 | [21] 0.98 | [22] 0.938 | [23] 0.983 | [24] 0.977 | [25] 1 | [26] 0.96 | [27] 0.978

O=C1CCC(=O)N1CNc1ccccc1OC(F)(F)F
inactive: [1] 0.968 | [2] 0.994 | [3] 1.01 | [4] 0.963 | S. cerevisiae deletion strains, locus YDL134C, strain PPH21, hits give low values 0.999 | [5] 1.02 | [6] 0.984 | [7] 0.996 | [29] 0.998 | [8] 1.04 | [9] 0.989 | [10] 1 | [11] 1 | [12] 0.997 | [13] 0.999 | [14] 0.991 | [15] 0.992 | [16] 1.02 | [17] 1.05 | [18] 1.02 | [19] 0.993 | [20] 1.03 | [28] 1.2 | S. cerevisiae deletion strains, locus YNL128W, strain TEP1, hits give low values 0.993 | [21] 1.01 | [22] 0.971 | [23] 0.983 | [24] 1 | [25] 1.07 | [26] 1.02 | [27] 0.92

CC1=CC(C)(C)NC(=S)N1
inactive: [1] 1.01 | [2] 1.01 | [4] 1 | [5] 0.981 | [6] 1.01 | [7] 1 | [29] 1.02 | [8] 1.06 | [9] 1 | [11] 1 | [12] 1.01 | [13] 1.01 | [14] 1.01 | [15] 1 | [16] 0.984 | [17] 1.05 | [18] 0.996 | [19] 1 | [20] 1.02 | [21] 0.997 | [22] 1 | [23] 1.01 | [24] 1.01 | [25] 0.984 | [26] 1.03 | [27] 1.06

Oc1ccc(-n2nnnc2SCc2ccc(OC(F)(F)F)cc2)cc1
inactive: S. cerevisiae deletion strains, locus YAR019C, strain CDC15, hits give low values 0.974 | S. cerevisiae deletion strains, locus YBL105C, strain PKC1, hits give low values 0.971 | S. cerevisiae deletion strains, locus YBR135W, strain CKS1, hits give low values 0.979 | S. cerevisiae deletion strains, locus YBR136W, strain MEC1, hits give low values 0.975 | S. cerevisiae deletion strains, locus YBR160W, strain CDC28, hits give low values 0.971 | S. cerevisiae deletion strains, locus YDL017W, strain CDC7, hits give low values 0.982 | S. cerevisiae deletion strains, locus YDL028C, strain MPS1, hits give low values 0.979 | [4] 0.988 | S. cerevisiae deletion strains, locus YDL108W, strain KIN28, hits give low values 0.972 | S. cerevisiae deletion strains, locus YDL132W, strain cdc53, hits give low values 0.984 | S. cerevisiae deletion strains, locus YDL214C, strain PRR2, hits give low values 0.815 | S. cerevisiae deletion strains, locus YDR052C, strain DBF4, hits give low values 0.984 | S. cerevisiae deletion strains, locus YDR054C, strain cdc34, hits give low values 0.968 | S. cerevisiae deletion strains, locus YDR226W, strain ADK1, hits give low values 0.98 | S. cerevisiae deletion strains, locus YDR477W, strain SNF1, hits give low values 0.783 | S. cerevisiae deletion strains, locus YER123W, strain YCK3, hits give low values 0.651 | S. cerevisiae deletion strains, locus YER133W, strain GLC7, hits give low values 0.767 | S. cerevisiae deletion strains, locus YFL009W, strain cdc4, hits give low values 0.975 | S. cerevisiae deletion strains, locus YFL029C, strain CAK1, hits give low values 0.97 | S. cerevisiae deletion strains, locus YFR003C, strain YPI1, hits give low values 0.98 | S. cerevisiae deletion strains, locus YFR019W, strain FAB1, hits give low values 0.794 | S. cerevisiae deletion strains, locus YFR028C, strain CDC14, hits give low values 0.97 | S. cerevisiae deletion strains, locus YGR040W, strain KSS1, hits give low values 0.747 | S. cerevisiae deletion strains, locus YGR092W, strain DBF2, hits give low values 0.663 | S. cerevisiae deletion strains, locus YHR079C, strain IRE1, hits give low values 0.563 | S. cerevisiae deletion strains, locus YHR082C, strain KSP1, hits give low values 0.617 | S. cerevisiae deletion strains, locus YHR205W, strain SCH9, hits give low values 0.867 | S. cerevisiae deletion strains, locus YIL147C, strain SLN1, hits give low values 0.984 | S. cerevisiae deletion strains, locus YJL095W, strain BCK1, hits give low values 0.597 | S. cerevisiae deletion strains, locus YJL128C, strain PBS2, hits give low values 0.932 | S. cerevisiae deletion strains, locus YJL157C, strain FAR1, hits give low values 0.832 | S. cerevisiae deletion strains, locus YJR016C, strain ILV3, hits give low values 0.977 | S. cerevisiae deletion strains, locus YJR066W, strain TOR1 (second series), hits give low values 0.738 | S. cerevisiae deletion strains, locus YJR066W, strain TOR1, hits give low values 0.647 | S. cerevisiae deletion strains, locus YKL067W, strain YNK1, hits give low values 0.794 | S. cerevisiae deletion strains, locus YKL193C, strain SDS22, hits give low values 0.978 | S. cerevisiae deletion strains, locus YKL203C, strain TOR2, hits give low values 0.803 | S. cerevisiae deletion strains, locus YLR133W, strain CKI1, hits give low values 0.835 | S. cerevisiae deletion strains, locus YLR403W, strain SFP1, hits give low values 0.828 | S. cerevisiae deletion strains, locus YML070W, strain DAK1, hits give low values 0.703 | S. cerevisiae deletion strains, locus YMR001C, strain CDC5, hits give low values 0.97 | S. cerevisiae deletion strains, locus YMR205C, strain PFK2 (second series), hits give low values 0.782 | S. cerevisiae deletion strains, locus YMR277W, strain FCP1, hits give low values 0.981 | S. cerevisiae deletion strains, locus YNL006W, strain LST8, hits give low values 0.981 | S. cerevisiae deletion strains, locus YNL020C, strain ARK1, hits give low values 0.805 | S. cerevisiae deletion strains, locus YNL161W, strain CBK1, hits give low values 0.976 | S. cerevisiae deletion strains, locus YNL183C, strain NPR1, hits give low values 0.635 | S. cerevisiae deletion strains, locus YNL207W, strain RIO2, hits give low values 0.97 | S. cerevisiae deletion strains, locus YNL222W, strain SSU72, hits give low values 0.966 | S. cerevisiae deletion strains, locus YNL307C, strain MCK1 (second series), hits give low values 0.791 | S. cerevisiae deletion strains, locus YOL078W, strain AVO1, hits give low values 0.978 | S. cerevisiae deletion strains, locus YOL136C, strain PFK27, hits give low values 0.75 | S. cerevisiae deletion strains, locus YOR061W, strain CKA2, hits give low values 0.772 | S. cerevisiae deletion strains, locus YOR119C, strain RIO1, hits give low values 0.806 | S. cerevisiae deletion strains, locus YOR329C, strain SCD5, hits give low values 0.986 | S. cerevisiae deletion strains, locus YPL031C, strain PHO85, hits give low values 0.725 | S. cerevisiae deletion strains, locus YPL209C, strain IPL1, hits give low values 0.977 | S. cerevisiae deletion strains, locus YPR025C, strain CCL1, hits give low values 0.975 | S. cerevisiae deletion strains, locus YPR106W, strain ISR1, hits give low values 0.971 | S. cerevisiae deletion strains, locus YPR111W, strain DBF20, hits give low values 0.967 | S. cerevisiae deletion strains, strain NNK1, hits give low values 0.979 | S. cerevisiae deletion strains, strain TSCII, hits give low values 0.983
active: S. cerevisiae deletion strains, locus YGR052W, strain FMP48, hits give low values 0.577 | [8] 0.554 | S. cerevisiae deletion strains, locus YKL048C, strain ELM1, hits give low values 0.635 | S. cerevisiae deletion strains, locus YKL101W, strain HSL1, hits give low values 0.716 | S. cerevisiae deletion strains, locus YLR113W, strain HOG1, hits give low values 0.523 | S. cerevisiae deletion strains, locus YOR231W, strain MKK1, hits give low values 0.509 | S. cerevisiae deletion strains, locus YPL153C, strain RAD53, hits give low values 0.599 | S. cerevisiae deletion strains, locus YPL204W, strain HRR25, hits give low values 0.622 | S. cerevisiae deletion strains, locus YPL256C, strain CLN2, hits give low values 0.467
